Shiga inhibitor: inhibitors of Shiga toxin in Vero cells. AID 2315. inhibition, % at 38.7 µM. 9.2% of 290,000 active. Vero cells, Shiga toxin protein synthesis inhibition reporter; in the data active means inhibition mostly above about 28%, no sharp cut-off; inactive means mostly below about 43%
SARS PLP yeast: inhibitors of SARS-CoV papain-like protease in yeast; Potency, µM (doses to about 32.9 µM), usual class: activators; AID 485353; S. cerevisiae expressing SARS-CoV PLpro, growth rescue; 0.19% of 330,000 active; further: nearly all actives have a fitted effect of over 55% in size
CHX counter: counter-screen hit for Shiga toxin inhibitors, cycloheximide; cell reporter, cycloheximide protein synthesis inhibition counterscreen; 12% of 300,000 active; max response, %; in the data active means max response mostly above about 13%, no sharp cut-off; inactive means mostly below about 14%; further: read at 38.3 µM for the half of the compounds with a filed dose
Pf growth 96h: inhibits malaria parasite growth, 96 h | Potency, µM (top dose mostly 28.7 µM), most hits filed as inhibitors | P. falciparum luciferase reporter growth, 96 h | 6.9% of 320,000 active; active means well fitted inhibition curve with a large enough effect; inconclusive means small, poorly fitted or top-dose-only effect, or another doubt; inactive means no such curve, though single readings can be large or run the other way
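Parasite growth measured via integrated firefly luciferase reporter in P. falciparum. Infected erythrocytes at 2% hematocrit, 0.05% parasitemia final were treated 96 hours at 37 C under 5% CO2, and luminescence was read.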
Pf growth 48h: inhibits P. falciparum growth in the first generation, 48 h; 5.9% of 310,000 active; Potency, µM (top dose mostly 28.7 µM), hits mostly inhibitors; P. falciparum luciferase growth in erythrocytes, 48 h; active means well fitted inhibition curve with a large enough effect; inconclusive means small, poorly fitted or top-dose-only effect, or another doubt; inactive means no such curve, though single readings can be large or run the other way
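First compound was added to culture medium, then infected red cells at 0.1% parasitemia and 2% hematocrit (final). After incubation at 37 C under 5% CO2, luciferase detection reagent was dispensed and light output recorded.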
NS1 function inh: blocks influenza NS1 protein function. Potency, µM (titrated, usually from 46.1 µM). 0.4% of 270,000 active; further: actives are rising curves; nearly all actives have a fitted effect of over 50% in size
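Growth recovery, yeast-based: influenza A NS1 expressed in S. cerevisiae causes slow growth, and suppressors are detected by OD600. The parent strain without NS1 is used as positive control.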
Numbers stand for hits; n = inactive; u = inconclusive; x = not tested or not shown; [ ] = dose if it differs, or a comment. In the library only some 21% were active in any assay of this set; here they are far more common. Unless noted, the call rests on the fitted dose curve.

SMILES	Shiga inhibitor	SARS PLP yeast	CHX counter	Pf growth 96h	Pf growth 48h	NS1 function inh
CCOC(=O)CC(NC(=O)c1cccc2c1C(=O)N(Cc1cccnc1)C2)c1ccc(OC(C)C)cc1 (stereo not given)	n	n	n	u	9.3µM	x
Cc1ccc(OCC(=O)Nc2ccc(S(=O)(=O)N3CCOCC3)cc2)c(Br)c1	n	n	n	u	10.4µM	n
CSc1cccc(NC(=S)N2CCCN(Cc3ccc(F)cc3)C2)c1	n	n	n	n	u	x
Cc1ccc(CNc2ncnc3ccc(-c4c(C)noc4C)cc23)o1	n	x	n	x	x	x
Cc1ccc(C(=O)c2c3ccccc3[n+]([O-])n2CCC(N)=O)cc1	n	n	n	n	n	n
O=C(CN1CCCCC1)Nc1nc(-c2ccc(F)c(F)c2)cs1	n	n	n	n	u	n
COc1cc(O)c(C(CCN2CCN(c3ccccc3)CC2)c2cc(OC)c(OC)c(OC)c2)c(OC)c1 (stereo not given)	n	n	n	0.93µM	1.3µM	n
COCC(=O)N(Cc1cc2cc(OC)ccc2[nH]c1=O)c1ccccc1	n	n	16.4	n	n	n
O=C(CC1C(=O)NCCN1CCCc1ccccc1)NCCc1ccccc1Cl (stereo not given)	n	n	n	u	13.1µM	n
COCc1nnc(NC(=O)CCc2ccc(OC)cc2)s1	n	n	n	n	n	n
CCCOc1ccc(C(O)(CCN2CCCCC2)c2ccccc2OC)cc1 (stereo not given)	n	n	n	n	n	n
O=C(CN1C(=O)c2cccnc2Oc2ccc(Cl)cc21)N1CCCC1	n	n	n	u	n	n
CN(Cc1ccccc1)C(=O)[C@H](Cc1ccc2ccccc2c1)NC(=O)[C@@H]1C[C@@H](O)CN1C(=O)c1cn(C)c2ccccc12	n	x	n	x	x	x
COc1ccccc1N1CCN(Cc2ccc(O)c3ncccc23)CC1	n	n	20.9	x	2.62µM	n
Cc1cccc(CN2C(=O)N/C(=C/c3cc(C)n(-c4cc(C)ccn4)c3C)C2=O)c1	n	n	n	x	12µM	n
CCCCNC(=O)CCN1N=C(c2ccccc2)CCC1=O	n	n	n	u	n	x
C=C(C)CSc1nc2sc3c(c2c(=O)n1-c1ccccc1)CCN(C)C3	n	n	n	0.83µM	1.5µM	u
Cc1ccc(C23CC4CC(CC(C(N)=O)(C4)C2)C3)cc1	n	n	n	u	n	n
Cc1cccc(N2CCN(C(=O)c3ccc4c(c3)CCN4S(C)(=O)=O)CC2)c1C	n	n	n	u	n	n
Cc1ccc(O)c(-c2cc(C(F)(F)F)[nH]n2)c1	n	n	n	14.7µM	u	n
Cc1ccc(NC(=O)CSCC(=O)NNC(=O)c2nn(C)c(=O)c3ccccc23)cc1	x	n	x	n	n	x
OC1CCCN(C(=S)Nc2ccc(SC(F)F)cc2)C1 (stereo not given)	34	n	27	n	n	n
CCC1(c2ccccc2)NC(=O)N(CC(=O)Nc2cccc(C#N)c2)C1=O (stereo not given)	n	n	n	u	n	n
c1ccc2c(c1)NC1(CCCCC1)n1c-2nc2ccccc21	n	n	26	n	x	n
CC(=O)Oc1ccc2nc(/C=C/c3ccccc3)oc(=O)c2c1	x	n	n	u	n	n
SMILES	Shiga inhibitor	SARS PLP yeast	CHX counter	Pf growth 96h	Pf growth 48h	NS1 function inh
CCCCS/C(N)=N/N=C/c1cc(C)ccc1O	82	n	44	x	n	n
Cc1cc(C)cc(-n2cc3c(=O)n(C)c(=O)n(C)c3c2)c1	x	x	x	x	x	n
CCC(C)C1/C=C\CC(NC(=O)OCC2c3ccccc3-c3ccccc32)CC(=O)N1Cc1ccccc1 (stereo not given)	x	n	x	x	x	x
O=C(COc1ccc(Cl)cc1Cl)NC1CCSC1=O (stereo not given)	131	n	40	x	n	n
CCN(CC)C(=O)C1CCN(Cc2ccc(OCc3ccccc3)cc2)CC1	n	n	n	u	n	n
CCOc1cc(-c2sc(Nc3ccc(CC)cc3)n[n+]2-c2ccccc2)ccc1OC	x	n	x	u	10µM	x
CO/N=C\c1cc(C(=O)c2ccc(Cl)cc2Cl)cn1C	n	n	n	u	n	x
O=C(Nc1ccc2c(c1)OCCO2)c1cc(-n2cnnc2)ccc1Cl	n	n	n	n	n	n
Cc1cc(Nc2ccccc2)n(C(=O)c2ccccc2)n1	n	n	47	x	n	n
CCc1ccc(Nc2n[n+](-c3ccccc3)c(-c3cccc(C)c3)s2)cc1	x	n	x	8.3µM	u	x
O=C(NNc1c2ccccc2nc2ccccc12)c1ccccc1O	n	n	25	10µM	u	n
Cc1ccn2c(-c3n[nH]c(=S)n3C)c(C)nc2c1	n	n	n	n	n	n
CCOc1ccc(C(NC(=O)/C=C/c2ccco2)c2ccc(OC)c(OC)c2)cc1 (stereo not given)	n	n	n	u	u	n
CN1CCC(N(C)C(=S)Nc2ccc(F)cc2)CC1	n	n	n	n	n	x
CCCc1cc(C(=O)Cc2ccc(F)cc2)c(O)cc1O	n	n	n	x	n	n
Cc1ccc[n+](C(C)C(=O)Nc2ccc(C)c([N+](=O)[O-])c2)c1 (stereo not given)	n	n	n	12µM	u	n
O=C(CCSCCc1ccccn1)Nc1c(F)c(F)c(F)c(F)c1F	n	n	n	n	n	n
CCNC(=S)N/N=C(\C)c1ccc2ccccc2c1OC(F)F	n	n	n	u	10µM	x
Cc1ccc(CC(=O)Nc2nnc(-c3ccc(F)cc3)o2)c(C)c1	n	n	n	n	n	n
COc1cc2nc(Nc3ccc(C)c(Cl)c3)nc(N)c2cc1OC	n	n	n	n	0.586µM	n
O=C1COc2ccc(C(=O)CSc3nc4ccccc4c(=O)n3-c3ccc(Cl)c(Cl)c3)cc2N1	n	n	n	u	10.4µM	n
CNc1nc(Cl)c(SC)c(NCc2ccc(F)cc2)n1	n	n	n	n	u	n
CCCn1c(CN(Cc2ccccc2)Cc2ccccc2)nc2c1c(=O)n(C)c(=O)n2C	n	n	n	9.3µM	u	n
COc1ccccc1CN1CC(C(=O)N(C)Cc2nc(C)cs2)CCC1=O (stereo not given)	n	n	17	u	n	n
Cc1ccc(/C([O-])=C(/C(=S)Nc2ccc(SC(F)F)cc2)[n+]2ccccc2)cc1[N+](=O)[O-]	n	n	n	u	n	x
SMILES	Shiga inhibitor	SARS PLP yeast	CHX counter	Pf growth 96h	Pf growth 48h	NS1 function inh
O=C(NCCCO)C(=O)Nc1cc2c3c(c1)CCC(=O)N3CCC2	n	n	n	n	n	n
COc1ccc(NC(=O)COC(=O)Cc2coc3cc(OC)ccc23)c(OC)c1	x	n	x	x	x	x
Cc1cc(C(=O)COc2ccccc2C(N)=O)c(C)n1CC1CCCO1 (stereo not given)	n	n	25.7	n	n	n
COc1cccc(-c2nc(N)nc(SC)c2C#N)c1	n	n	14	n	n	n
Cc1c(CCO)sc[n+]1CC(=O)OCCC12CC3CC(CC(C3)C1)C2	n	n	n	1.04µM	5.22µM	n
O=c1c2cc3c(cc2[nH]c(=S)n1C1CCN(Cc2ccccc2)CC1)OCO3	n	n	n	u	n	x
CCN(CC)CCn1c(N)nc2ccccc21	n	n	n	n	n	n
CCCCOc1ccc(Br)cc1CSC(=N)N	n	n	n	u	4.65µM	n

Screening results (PubChem)
